# Data taken from ChEMBL document CHEMBL4513146, “CO-ADD screening of Karazin Kharkiv National University (Ukraine) compounds”.
# Potency and affinity values are given separately.
# System: Klebsiella pneumoniae
# Details: Concentration 32 ug.mL-1;; ASSAY_TEST Inhibition of Bacterial Growth; detection method Absorption (OD600); MEDIA CAMHB; plate type 384well; NBS; CORNING #3640; time 18 hr
row,Compound,Inhibition [%]
1,Cc1ccc(Oc2nc3ccccc3n3c(=O)n(CC(=O)Nc4ccc5c(c4)OCO5)nc23)cc1,4.57
2,Cc1ccc(CN(c2ccc(C(C)C)cc2)S(=O)(=O)c2cccn3cnnc23)cc1,23.96
3,Cc1cccc(Sc2nc3ccccc3n3c(=O)n(CC(=O)Nc4c(C)cc(C)cc4C)nc23)c1,10.9
4,COc1cc(OC)c(NC(=O)Cn2nc3ccc(-c4ccc(C)c(C)c4)nn3c2=O)cc1Cl,7.84
5,COc1cccc(NC(=O)Cn2nc3ccc(-c4ccc(Cl)cc4)nn3c2=O)c1,5.27
6,Cc1ccc(NC(=O)Cn2c(=O)c3nnc(C)n3c3ccccc32)cc1C,6.79
7,Cc1cc(NC(=O)CSc2nc3ccccc3n3cnnc23)ccc1Br,14.4
8,CCCCOc1ccc(-c2cc3c4nnc(SCC(=O)Nc5ccccc5Cl)n4ccn3n2)cc1,5.58
9,O=C(Cn1nc2n(Cc3ccccc3)c(=O)c3ccccc3n2c1=O)Nc1ccc2c(c1)OCO2,2.83
10,Cc1nnc2c(=O)n(CC(=O)Nc3ccc(F)cc3)c3ccccc3n12,10.46
11,Cc1ccc(-c2ccc3nn(Cc4cccc(F)c4)c(=O)n3n2)cc1C,7.96
12,Cc1ccccc1Oc1nccn2c(=O)n(CC(=O)Nc3ccc(C(C)C)cc3)nc12,6.08
13,COc1ccc(N(Cc2ccc(F)cc2)S(=O)(=O)c2ccc3nncn3c2)cc1,12.52
14,Cc1cccc(CN(c2cccc(F)c2)S(=O)(=O)c2ccc3nncn3c2)c1,14.36
15,Cc1ccc(NC(=O)Cn2nc3c4cc(-c5ccc(Cl)cc5)nn4ccn3c2=O)cc1C,9.71
16,O=C(CCc1nnc2c3cc(-c4ccccc4)nn3ccn12)N1CCN(C(=O)c2ccco2)CC1,11.67
17,CCOc1ccc(-n2ccn3c(SCC(=O)Nc4cc(Cl)ccc4OC)nnc3c2=O)cc1,12.81
18,Cc1ccc(Sc2nccn3c(=O)n(CC(=O)Nc4c(C)cc(C)cc4C)nc23)c(C)c1,17.85
19,Cc1ccccc1-c1noc(Cn2nc3ccc(-c4ccccc4)nn3c2=O)n1,4.12
20,CCOc1ccc(-n2ccn3c(SCC(=O)Nc4cc(F)ccc4F)nnc3c2=O)cc1,6.4

row,Compound,Inhibition [%]
1,Cc1cccc(N(Cc2ccc(F)cc2)S(=O)(=O)c2cccn3c(C)nnc23)c1,7.81
2,O=C(Cn1nc2c(SCc3ccccc3)nccn2c1=O)NCc1ccc(Cl)cc1,-3.05
3,COc1ccc(C(=O)CSc2nnc3c(=O)n(-c4ccc(F)cc4)ccn23)cc1OC,11.15
4,COC(=O)c1ccc(NC(=O)Cn2nc3c4cc(-c5ccc(OC)cc5)nn4ccn3c2=O)cc1,9.58
5,CCOc1ccc(NC(=O)Cn2nc3ccc(SCc4ccc(Cl)cc4)nn3c2=O)cc1,7.43
6,Cc1nnc2ccc(S(=O)(=O)N(Cc3cccc(F)c3)c3ccc(F)cc3)cn12,4.75
7,Cc1cccc(C)c1NC(=O)Cn1nc2c3cc(-c4ccc(Cl)cc4)nn3ccn2c1=O,6.6
8,Cc1oc(-c2cccc(Cl)c2)nc1CSc1nc2ccccc2n2c(C(C)C)nnc12,8.12
9,COc1ccccc1N1CCN(C(=O)CSc2nc3ccccc3n3cnnc23)CC1,8.29
10,Cc1ccc(-c2cc3c4nn(CC(=O)Nc5ccc6c(c5)OCO6)c(=O)n4ccn3n2)cc1C,2.27
11,CCc1ccccc1Sc1nccn2c(=O)n(CC(=O)Nc3c(C)cccc3C)nc12,10.25
12,Cc1[nH]c2ccccc2c1C(=O)CSc1nnc2c(=O)n(-c3ccc(Br)cc3)ccn12,4.84
13,COc1cccc(CNC(=O)CSc2nnc3c(=O)n(-c4ccc(F)cc4)ccn23)c1OC,1.04
14,COc1cccc(CN(c2ccc(F)c(F)c2)S(=O)(=O)c2cccn3c(C)nnc23)c1,13.94
15,C=Cc1ccc(CN(c2ccc(C(C)C)cc2)S(=O)(=O)c2cccn3cnnc23)cc1,14.46
16,COc1cc(NC(=O)CSc2nnc3c(=O)n(-c4cccc(OC)c4)ccn23)cc(OC)c1,6.06
17,COc1ccc(NC(=O)Cn2nc3ccc(-c4ccccc4)nn3c2=O)cc1,5.42
18,O=C(CSc1nnc2c(=O)n(-c3ccccc3)ccn12)Nc1ccc(F)cc1F,1.13
19,Cc1ccc(Cl)cc1NC(=O)CSc1nnc2n(CC3CCCO3)c(=O)c3sccc3n12 (stereo not drawn),10.58

# System: Candida albicans
# Details: Concentration 32 ug.mL-1; ASSAY_TEST Inhibition of Fungal Growth; detection method Absorption (OD530)
row,Compound,Inhibition [%]
1,Cc1ccc(Oc2nc3ccccc3n3c(=O)n(CC(=O)Nc4ccc5c(c4)OCO5)nc23)cc1,10.98
2,Cc1ccc(CN(c2ccc(C(C)C)cc2)S(=O)(=O)c2cccn3cnnc23)cc1,3.57
3,Cc1cccc(Sc2nc3ccccc3n3c(=O)n(CC(=O)Nc4c(C)cc(C)cc4C)nc23)c1,0.56
4,COc1cc(OC)c(NC(=O)Cn2nc3ccc(-c4ccc(C)c(C)c4)nn3c2=O)cc1Cl,1.07
5,COc1cccc(NC(=O)Cn2nc3ccc(-c4ccc(Cl)cc4)nn3c2=O)c1,2.11
6,Cc1ccc(NC(=O)Cn2c(=O)c3nnc(C)n3c3ccccc32)cc1C,0.69
7,Cc1cc(NC(=O)CSc2nc3ccccc3n3cnnc23)ccc1Br,4.71
8,CCCCOc1ccc(-c2cc3c4nnc(SCC(=O)Nc5ccccc5Cl)n4ccn3n2)cc1,2.9
9,O=C(Cn1nc2n(Cc3ccccc3)c(=O)c3ccccc3n2c1=O)Nc1ccc2c(c1)OCO2,0.36
10,Cc1nnc2c(=O)n(CC(=O)Nc3ccc(F)cc3)c3ccccc3n12,0.41
11,Cc1ccc(-c2ccc3nn(Cc4cccc(F)c4)c(=O)n3n2)cc1C,2.65
12,Cc1ccccc1Oc1nccn2c(=O)n(CC(=O)Nc3ccc(C(C)C)cc3)nc12,37.73
13,COc1ccc(N(Cc2ccc(F)cc2)S(=O)(=O)c2ccc3nncn3c2)cc1,2.69
14,Cc1cccc(CN(c2cccc(F)c2)S(=O)(=O)c2ccc3nncn3c2)c1,3.33
15,Cc1ccc(NC(=O)Cn2nc3c4cc(-c5ccc(Cl)cc5)nn4ccn3c2=O)cc1C,6.69
16,O=C(CCc1nnc2c3cc(-c4ccccc4)nn3ccn12)N1CCN(C(=O)c2ccco2)CC1,2.11
17,CCOc1ccc(-n2ccn3c(SCC(=O)Nc4cc(Cl)ccc4OC)nnc3c2=O)cc1,1.86
18,Cc1ccc(Sc2nccn3c(=O)n(CC(=O)Nc4c(C)cc(C)cc4C)nc23)c(C)c1,-0.74
19,Cc1ccccc1-c1noc(Cn2nc3ccc(-c4ccccc4)nn3c2=O)n1,31.81
20,CCOc1ccc(-n2ccn3c(SCC(=O)Nc4cc(F)ccc4F)nnc3c2=O)cc1,2.5

row,Compound,Inhibition [%]
1,Cc1cccc(N(Cc2ccc(F)cc2)S(=O)(=O)c2cccn3c(C)nnc23)c1,3.26
2,O=C(Cn1nc2c(SCc3ccccc3)nccn2c1=O)NCc1ccc(Cl)cc1,1.33
3,COc1ccc(C(=O)CSc2nnc3c(=O)n(-c4ccc(F)cc4)ccn23)cc1OC,4.19
4,COC(=O)c1ccc(NC(=O)Cn2nc3c4cc(-c5ccc(OC)cc5)nn4ccn3c2=O)cc1,0.9
5,CCOc1ccc(NC(=O)Cn2nc3ccc(SCc4ccc(Cl)cc4)nn3c2=O)cc1,15.3
6,Cc1nnc2ccc(S(=O)(=O)N(Cc3cccc(F)c3)c3ccc(F)cc3)cn12,1.87
7,Cc1cccc(C)c1NC(=O)Cn1nc2c3cc(-c4ccc(Cl)cc4)nn3ccn2c1=O,-0.5
8,Cc1oc(-c2cccc(Cl)c2)nc1CSc1nc2ccccc2n2c(C(C)C)nnc12,1.38
9,COc1ccccc1N1CCN(C(=O)CSc2nc3ccccc3n3cnnc23)CC1,2.74
10,Cc1ccc(-c2cc3c4nn(CC(=O)Nc5ccc6c(c5)OCO6)c(=O)n4ccn3n2)cc1C,33.95
11,CCc1ccccc1Sc1nccn2c(=O)n(CC(=O)Nc3c(C)cccc3C)nc12,3.49
12,Cc1[nH]c2ccccc2c1C(=O)CSc1nnc2c(=O)n(-c3ccc(Br)cc3)ccn12,1.31
13,COc1cccc(CNC(=O)CSc2nnc3c(=O)n(-c4ccc(F)cc4)ccn23)c1OC,2.96
14,COc1cccc(CN(c2ccc(F)c(F)c2)S(=O)(=O)c2cccn3c(C)nnc23)c1,-0.28
15,C=Cc1ccc(CN(c2ccc(C(C)C)cc2)S(=O)(=O)c2cccn3cnnc23)cc1,3.5
16,COc1cc(NC(=O)CSc2nnc3c(=O)n(-c4cccc(OC)c4)ccn23)cc(OC)c1,3.75
17,COc1ccc(NC(=O)Cn2nc3ccc(-c4ccccc4)nn3c2=O)cc1,2.69
18,O=C(CSc1nnc2c(=O)n(-c3ccccc3)ccn12)Nc1ccc(F)cc1F,1.82
19,Cc1ccc(Cl)cc1NC(=O)CSc1nnc2n(CC3CCCO3)c(=O)c3sccc3n12 (stereo not drawn),-1.49
